Here are results for eight molecules from PubChem BioAssay.

For one test, the target named is Albumin (Bos taurus) (UniProt P02769). Put plainly: bovine serum albumin binders on microarray, profiling panel, artefact control for SMM control protein annotation, biochemical, small-molecule microarray, Alexa647 label, 635/667 nm fluorescence (AID 1118).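 Also: score merges 667 nm emission intensity and signal-to-noise per printed compound spot.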 The following applies: BSA-A647 binding, fluorescence 635 nm, higher = more signal.
Sequence of Albumin (Bos taurus) (P02769 whole entry, looked up): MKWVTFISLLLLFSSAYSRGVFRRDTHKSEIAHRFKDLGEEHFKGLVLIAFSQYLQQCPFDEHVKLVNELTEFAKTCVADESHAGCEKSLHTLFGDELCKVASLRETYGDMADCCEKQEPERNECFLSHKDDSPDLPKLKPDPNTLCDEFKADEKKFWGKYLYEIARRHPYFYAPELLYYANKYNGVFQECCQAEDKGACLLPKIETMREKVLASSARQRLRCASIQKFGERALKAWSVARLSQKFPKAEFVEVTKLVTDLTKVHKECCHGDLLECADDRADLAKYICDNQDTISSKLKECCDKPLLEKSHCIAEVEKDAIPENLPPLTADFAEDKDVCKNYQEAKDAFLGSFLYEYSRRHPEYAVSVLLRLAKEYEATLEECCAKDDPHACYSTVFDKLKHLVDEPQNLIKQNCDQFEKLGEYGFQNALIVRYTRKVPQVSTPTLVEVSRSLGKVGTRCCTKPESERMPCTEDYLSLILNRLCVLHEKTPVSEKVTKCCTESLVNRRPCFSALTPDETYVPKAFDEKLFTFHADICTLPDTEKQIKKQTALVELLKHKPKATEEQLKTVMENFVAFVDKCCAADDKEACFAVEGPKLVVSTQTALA
The nature of test [1]: small-molecule microarray binders of probe aXIP, primary screen, biochemical, NeuroSMM set, 635/667 nm fluorescence (AID 1119).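 Also: probe is the protein aXip251-270 applied at 1 µg/mL to compound-printed slides; binding of probe to printed compounds measured as 667 nm fluorescence plus signal to noise.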 The following applies: higher = more signal, called active from +8 up or from −8 down unless noted.
Test [2] is described as follows: small-molecule binders of probe aNOTCH3, primary screen, biochemical, small-molecule microarray, 635/667 nm fluorescence (AID 1120).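 Also: probe is a biotin-tagged antibody raised against NOTCH3 rather than NOTCH3 protein; score merges spot fluorescence near 667 nm with spot signal to noise.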 The following applies: higher = more signal; small-molecule microarray, probe aNOTCH3, fluorescence unless noted.
Test [3] is described as follows: small-molecule binders of probe aNOTCH2, primary screen, biochemical, small-molecule microarray, 635/667 nm fluorescence (AID 1121).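 Also: score merges feature fluorescence read at 667 nm with its signal to noise.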 The following applies: higher = more signal; small-molecule microarray, probe aNOTCH2, fluorescence unless noted.
In test [4] the target is Carbonic anhydrase 2 (Homo sapiens) (UniProt P00918). Put plainly: CAII small-molecule binders, profiling panel, biochemical, small-molecule microarray, Alexa647-labelled CAII (AID 1122). The following applies: CAII-A647 binding fluorescence, higher = more signal.
Test [5] can be described thus: COS7 lysate on small-molecule microarray, probe aHis, 635 nm (AID 1123).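 Also: z-score combines 667nm fluorescence intensity with signal-to-noise per printed compound spot.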 The following applies: higher = more signal; small-molecule microarray, COS7 cell lysate, probe aHis, fluorescence unless noted.
Test [6] can be described thus: compound binding in COS7 lysate, probe aLAP1, primary screen, cell lysate, small-molecule microarray (AID 1124).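 Also: lysate comes from COS7 cells expressing LAP1 and is applied at 0.3 µg/mL; score merges spot fluorescence near 667 nm with signal-to-noise over triplicate slides.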 The following applies: higher = more signal; small-molecule microarray, COS7 cell lysate, probe aLAP1, fluorescence unless noted.
The next test has as its system Sam68 (KHDRBS1). Put plainly: Sam68 small-molecule binders, primary screen, biochemical, small-molecule microarray, 635 nm fluorescence (AID 1125).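 Also: score merges 667 nm channel intensity with signal to noise over triplicate slides.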 The following applies: small-molecule microarray binding, higher = more signal.
In test [7] the test system is Chordin-like protein 2 (CHRDL2). Put plainly: CHRDL2 small-molecule binders, primary screen, biochemical, small-molecule microarray, 635 nm fluorescence (AID 1126).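 Also: printed compound slides probed with Chrdl2 protein at 4 µg/mL for 1 h at 4 C; score merges 667 nm emission intensity with signal to noise over three replicate slides.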 The following applies: small-molecule microarray binding, fluorescence 635 nm; higher = more signal.
The target of test [8] is Concanavalin-A (Canavalia ensiformis) (UniProt P02866). The experiment in a line: ConA small-molecule binders, primary screen, artefact control for SMM control protein annotation, biochemical, small-molecule microarray, Alexa647 label, 635 nm (AID 1127).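 Also: z combines 667 nm emission intensity with signal-to-noise across three replicate slides.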 The following applies: ConA-A647 binding fluorescence, higher = more signal.
Sequence of Concanavalin-A (Canavalia ensiformis) (P02866 whole entry, looked up): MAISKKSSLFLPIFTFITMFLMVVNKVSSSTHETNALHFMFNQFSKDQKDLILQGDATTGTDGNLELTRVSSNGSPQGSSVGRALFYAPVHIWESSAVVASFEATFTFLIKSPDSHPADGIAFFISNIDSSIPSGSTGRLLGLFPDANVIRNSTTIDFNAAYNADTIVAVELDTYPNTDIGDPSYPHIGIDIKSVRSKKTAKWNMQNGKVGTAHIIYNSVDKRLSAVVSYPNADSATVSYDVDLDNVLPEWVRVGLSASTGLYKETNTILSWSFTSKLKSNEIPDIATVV
A short description of test [9]: anti-His antibody binders, primary screen, artefact control for SMM control protein annotation, biochemical, small-molecule microarray, 635 nm fluorescence (AID 1128).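 Also: score merges feature fluorescence with signal-to-noise for each printed compound spot.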 The following applies: anti-His Alexa647 antibody binding, higher = more signal.
Test [10] relates to Human papillomavirus type 1a E7 protein (residues 1-88). The experiment in a line: HPV1a E7 small-molecule binders, primary screen, biochemical, small-molecule microarray, residues 1-88, 635 nm (AID 1129). The following applies: small-molecule microarray binding, fluorescence 635 nm; higher = more signal.
Test [11] deals with Focal adhesion kinase 1 (Homo sapiens) (UniProt Q05397). Put plainly: small-molecule microarray binders of FAK, primary screen, biochemical, 635/667 nm fluorescence, BSA, DTT (AID 1130).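 Also: composite of spot emission at 667 nm and signal to noise over triplicate slides.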 The following applies: PTK2 binding, 635 nm fluorescence, higher = more signal.
Sequence of Focal adhesion kinase 1 (Homo sapiens) (Q05397 whole entry, looked up): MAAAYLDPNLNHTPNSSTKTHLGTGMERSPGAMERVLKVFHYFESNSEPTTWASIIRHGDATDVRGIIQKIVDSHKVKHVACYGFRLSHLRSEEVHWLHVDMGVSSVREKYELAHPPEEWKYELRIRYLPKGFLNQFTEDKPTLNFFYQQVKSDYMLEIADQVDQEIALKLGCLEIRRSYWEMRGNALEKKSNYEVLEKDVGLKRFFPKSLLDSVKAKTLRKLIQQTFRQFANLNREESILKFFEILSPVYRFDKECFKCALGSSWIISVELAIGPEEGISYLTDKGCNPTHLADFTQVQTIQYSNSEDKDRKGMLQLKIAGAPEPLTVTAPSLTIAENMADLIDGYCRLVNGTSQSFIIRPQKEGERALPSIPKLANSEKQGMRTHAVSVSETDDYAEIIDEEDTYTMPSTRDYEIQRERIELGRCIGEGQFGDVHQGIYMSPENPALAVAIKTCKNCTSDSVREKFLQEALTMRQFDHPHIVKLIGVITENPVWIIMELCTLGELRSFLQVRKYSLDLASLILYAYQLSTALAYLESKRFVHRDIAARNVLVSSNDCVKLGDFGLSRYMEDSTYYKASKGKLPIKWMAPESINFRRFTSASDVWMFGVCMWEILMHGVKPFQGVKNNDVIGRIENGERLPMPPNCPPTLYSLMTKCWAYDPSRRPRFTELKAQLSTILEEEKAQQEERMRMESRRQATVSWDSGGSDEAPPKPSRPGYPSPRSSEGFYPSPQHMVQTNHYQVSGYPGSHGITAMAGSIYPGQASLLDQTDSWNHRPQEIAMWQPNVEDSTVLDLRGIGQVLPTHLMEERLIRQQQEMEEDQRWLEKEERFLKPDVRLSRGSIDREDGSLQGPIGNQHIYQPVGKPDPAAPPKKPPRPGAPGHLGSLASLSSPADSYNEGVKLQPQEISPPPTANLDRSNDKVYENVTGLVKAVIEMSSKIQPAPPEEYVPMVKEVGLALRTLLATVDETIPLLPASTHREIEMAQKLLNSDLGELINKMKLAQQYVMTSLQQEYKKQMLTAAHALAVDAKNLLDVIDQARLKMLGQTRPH
Test [12] deals with Fibrinogen (Alexa647-labelled). Put plainly: fibrinogen binders on compound microarrays, profiling panel, artefact control for SMM control-protein annotation, biochemical, small-molecule microarray, 635/667 nm fluorescence (AID 1131).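 Also: z-score merges 667 nm fluorescence with per-spot signal-to-noise over triplicate slides.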 The following applies: fibrinogen-A647 binding fluorescence, higher = more signal.
Test [13] concerns the target Follistatin (Homo sapiens) (UniProt P19883). The experiment in a line: follistatin binders on small-molecule microarrays, primary screen, biochemical, small-molecule microarray, 635/667 nm fluorescence (AID 1132). The following applies: FST binding, 635 nm fluorescence, higher = more signal.
In test [14] the target is Fibroblast growth factor 2 (Homo sapiens) (UniProt P09038). The experiment in a line: FGF2 binders on small-molecule microarrays, primary screen, biochemical, small-molecule microarray, 635/667 nm fluorescence (AID 1133). The following applies: small-molecule microarray binding, FGF2, fluorescence 635/667; higher = more signal.
Sequence of Fibroblast growth factor 2 (Homo sapiens) (P09038 whole entry, looked up): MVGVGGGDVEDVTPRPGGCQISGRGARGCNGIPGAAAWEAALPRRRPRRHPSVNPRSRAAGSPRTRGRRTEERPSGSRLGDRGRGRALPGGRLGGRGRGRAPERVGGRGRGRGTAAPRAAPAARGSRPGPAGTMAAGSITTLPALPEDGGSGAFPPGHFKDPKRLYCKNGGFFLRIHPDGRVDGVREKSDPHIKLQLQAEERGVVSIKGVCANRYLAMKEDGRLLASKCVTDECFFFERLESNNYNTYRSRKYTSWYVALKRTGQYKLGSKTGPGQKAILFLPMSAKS
Test [15] can be described thus: mitochondrial membrane potential change in A549 cells, profiling panel, cell-based, JC-1 fluorescence, basal, 24 h, 100 nL (AID 1138).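 Also: A549 lung adenocarcinoma cells under basal conditions with no added stimulus; test concentration not given here.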 The following applies: higher = more signal.
Another test deals with Lefty1. Put plainly: Lefty1 binders on small-molecule microarrays, primary screen, biochemical, small-molecule microarray, 635/667 nm fluorescence (AID 1139). The following applies: small-molecule microarray binding, fluorescence 635/667; higher = more signal.
Test [16] has as its system wheat germ agglutinin (Triticum aestivum), Alexa647-labelled. The experiment in a line: wheat germ agglutinin binders on compound microarrays, profiling panel, artefact control for SMM control-protein annotation, biochemical, small-molecule microarray, 635/667 nm fluorescence (AID 1140).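 Also: score merges 667 nm feature emission with signal to noise over triplicate slides.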 The following applies: WGA-A647 binding, 635 nm fluorescence, higher = more signal.
The target in test [17] is Luciferin 4-monooxygenase (Photinus pyralis) (UniProt P08659). The experiment in a line: firefly luciferase enzyme inhibitors, primary screen, biochemical, luminescence, purified enzyme, 2006 set (AID 1141).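 Also: cell-free assay with purified firefly luciferase at 100 ng per well in PBS; test concentration not given here.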 The following applies: SteadyGlo luminescence, 30 min; higher = more signal, called active from +8 up or from −8 down unless noted.
Sequence of Luciferin 4-monooxygenase (Photinus pyralis) (P08659 whole entry, looked up): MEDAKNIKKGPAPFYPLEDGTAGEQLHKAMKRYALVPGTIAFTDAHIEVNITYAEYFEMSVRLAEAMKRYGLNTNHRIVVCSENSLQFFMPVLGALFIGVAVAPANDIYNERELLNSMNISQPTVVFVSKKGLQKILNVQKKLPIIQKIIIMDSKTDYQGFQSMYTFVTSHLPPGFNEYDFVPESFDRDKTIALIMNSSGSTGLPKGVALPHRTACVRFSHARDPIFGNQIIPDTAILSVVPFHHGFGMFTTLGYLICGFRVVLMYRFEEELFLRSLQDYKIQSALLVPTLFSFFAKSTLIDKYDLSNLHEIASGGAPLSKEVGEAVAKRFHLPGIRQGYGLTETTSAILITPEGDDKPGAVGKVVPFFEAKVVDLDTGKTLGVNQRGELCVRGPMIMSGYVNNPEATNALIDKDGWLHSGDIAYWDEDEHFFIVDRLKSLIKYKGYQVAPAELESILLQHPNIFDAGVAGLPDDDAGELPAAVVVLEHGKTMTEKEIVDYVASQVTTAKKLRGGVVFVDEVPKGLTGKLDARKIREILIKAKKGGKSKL

Activity calls are given as the source filed them.

Sequence of Follistatin (Homo sapiens) (P19883 whole entry, looked up): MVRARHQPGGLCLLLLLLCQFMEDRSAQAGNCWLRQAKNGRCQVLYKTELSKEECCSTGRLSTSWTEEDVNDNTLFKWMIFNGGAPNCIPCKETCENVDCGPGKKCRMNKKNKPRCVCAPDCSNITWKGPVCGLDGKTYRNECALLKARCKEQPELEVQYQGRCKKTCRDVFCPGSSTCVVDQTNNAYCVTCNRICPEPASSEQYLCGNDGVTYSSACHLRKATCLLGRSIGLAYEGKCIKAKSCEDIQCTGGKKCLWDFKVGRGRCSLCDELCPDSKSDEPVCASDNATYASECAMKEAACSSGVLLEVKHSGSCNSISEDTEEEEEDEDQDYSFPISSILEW

Consider `C[C@@H]1OC=C2[C@@H](O)[C@H]3O[C@H]3C(=O)[C@]23[C@H]1[C@H]1C2=C([C@@H](O)[C@H]4O[C@H]4C2=O)[C@@H]3O[C@@H]1C`, for which the composite z-score was -0.745 with Albumin (Bos taurus); -0.063 in test [2]; -0.147 in test [3]; -0.355 in test [4]; -0.934 in test [5]; -0.266 in test [6]. Moreover, the composite z-score with Sam68 (KHDRBS1) was -1.86; in test [7] it was 0.584; in test [8] it was -0.66; in [9], -0.317; in test [10] it was -0.556; in [11], -0.171. In addition, the composite z-score in test [12] was -0.559; in test [13], 0.0982; in test [14], 0.0979; in the test on Lefty1, 0.277; in test [16], -0.351. For the same molecule, the composite Z-score in [1] is 0.278 (inactive). Moreover, the z-score is 0.774 in [15] and -0.563 (inactive) in [17].

Turning to `CCCC[C@@H]1C[C@H]1[C@@H](NP(=O)(c1ccccc1)c1ccccc1)c1ccc(Cl)cc1`, the composite z-score was 0.708 with Albumin (Bos taurus); 0.092 in [2]; -0.0684 in [3]; 0.307 in test [4]; 0.807 in [5]; -0.162 in [6]. The composite z-score in the test with Sam68 (KHDRBS1) was -0.331; in test [7] it was -0.226; in test [8] it was 0.302; in [9], 1.23; in test [10] it was -0.212; in test [11] it was 0.343. Also, the composite z-score is -0.741 in test [12]; -1.38 in test [13]; -0.748 in test [14]; -1.83 in the test with Lefty1; 0.319 in test [16]. In addition, the composite Z-score in [1] is 0.198 (inactive). The z-score is 0.179 in test [15] and 0.183 (inactive) in test [17].

With `OCc1ccc(C2=CC(c3cccs3)N(Cc3cccc(OC(F)(F)F)c3)CC2)cc1` (stereo not given), the composite z-score was 0.343 with Albumin (Bos taurus); -0.0596 in test [2]; -0.115 in test [3]; 0.197 in [4]; 0.609 in test [5]; -0.368 in test [6]. Further, the composite z-score in the test on Sam68 (KHDRBS1) is 0.277; in test [7], 0.396; in [8], -0.426; in [9], 2.04; in test [10], -0.38; in [11], 0.147. The composite z-score in test [12] is -0.365; in test [13], 0.663; in test [14] it was 0.108; in the test with Lefty1, 0.704; in test [16], 0.173. Further, the composite Z-score in test [1] is -0.375 (inactive). The values for the z-score in test [15] and in test [17] were 0.944 and -1.26 (inactive), respectively.

Take `C=C(CC1(CNP(=O)(c2ccccc2)c2ccccc2)CC1)c1ccccc1`: the composite z-score with Albumin (Bos taurus) turned out to be 0.44; in test [2], 0.179; in [3] it was 0.0312; in test [4] it was 0.809; in [5], 1.2; in [6], 0.399. The composite z-score in the test with Sam68 (KHDRBS1) is -0.975; in [7] it was -0.754; in test [8] it was -0.139; in [9], 0.679; in test [10], 0.626; in test [11], 0.0728. Also, the composite z-score in test [12] is 0.126; in test [13], -0.274; in test [14], -0.639; in the test with Lefty1, -0.742; in test [16], 0.11. Moreover, in test [1], the composite Z-score is -0.0318 (inactive). Also, the z-score in [15] is 1.23; in [17] it was 2.19 (inactive).

Take `c1ccc(-c2cc3c(nc2-c2ccccc2)CCNC3)cc1`: the composite z-score with Albumin (Bos taurus) is 0.525; in test [2], 0.103; in test [3], -0.131; in test [4], -0.301; in test [5] it was -0.323; in test [6], -0.171. Moreover, the composite z-score is -0.653 in the test with Sam68 (KHDRBS1); 0.12 in test [7]; -0.269 in [8]; -0.0778 in test [9]; -0.716 in test [10]; -0.0306 in test [11]. Further, the composite z-score is 0.357 in test [12]; -0.444 in test [13]; 0.0533 in [14]; 0.0391 in the test on Lefty1; 0.326 in test [16]. Besides, the composite Z-score in test [1] was -0.369 (inactive). In addition, the z-score is 0.631 in test [15] and -0.13 (inactive) in test [17].

Turning to `COC(=O)[C@H]1C(=O)c2ccccc2O[C@@](C(=O)OC)(c2ccccc2)[C@@H]1c1ccccc1`, the composite z-score with Albumin (Bos taurus) was -0.764; in [2] it was -0.27; in test [3], -0.125; in test [4], -0.466; in test [5], -0.583; in [6] it was -0.129. In addition, the composite z-score is -0.988 in the test on Sam68 (KHDRBS1); -0.0221 in test [7]; -0.0286 in test [8]; -0.34 in test [9]; -1.34 in test [10]; 0.0173 in test [11]. Also, the composite z-score in test [12] was -1.75; in test [13], -0.245; in [14], -0.105; in the test with Lefty1 it was -0.0506; in test [16], -0.738. The composite Z-score in test [1] was 0.181 (inactive). Besides, the z-score in test [15] was -0.778; in test [17], 0.164 (inactive).

With `CCOC(=O)[C@H]1CC=C2C(=O)Oc3ccc(Br)cc3[C@@H]21`, the composite z-score in the test with Albumin (Bos taurus) is -0.104; in test [2], -0.245; in [3], -0.0896; in test [4] it was 0.663; in [5], 1.95; in [6], 0.328. Moreover, the composite z-score was 0.893 in the test with Sam68 (KHDRBS1); -1.24 in test [7]; 1.13 in [8]; 0.819 in test [9]; 1.27 in [10]; 1.87 in test [11]. Besides, the composite z-score is 0.474 in [12]; -1.1 in [13]; -1.3 in test [14]; -1.66 with Lefty1; -0.0424 in test [16]. In addition, in [1], the composite Z-score was 0.35 (inactive). The figures for the z-score in test [15] and in [17] were -0.896 and 0.936 (inactive), respectively.

Consider `COC(=O)NCC=Cc1nc(CCC=CC(=O)O[C@H]2CC3CC(=O)O[C@@H](C=CCC(C)C)C[C@@H]4CC[C@H](C)[C@@H](C[C@@H](OC)C[C@H](C2)O3)O4)co1`, for which the composite z-score with Albumin (Bos taurus) was -0.27; in [2] it was -0.095; in test [3], -0.14; in test [4] it was -0.303; in [5], -0.263; in test [6], 0.411. In addition, the composite z-score was -1.03 in the test on Sam68 (KHDRBS1); -0.647 in test [7]; -1.63 in test [8]; -0.106 in test [9]; -1.42 in test [10]; -0.422 in [11]. Further, the composite z-score was -1.2 in test [12]; -0.822 in test [13]; -0.43 in test [14]; -0.422 in the test with Lefty1; -0.777 in test [16]. Moreover, in test [1], the composite Z-score is 0.0506 (inactive). Also, the z-score was 1.88 in [15] and -0.0363 (inactive) in [17].
